Measured values reported in ChEMBL document CHEMBL3988442, “University of Dundee, Small-Polar-MMV Screening Library” (2021).
Values joined by “and” are separate entries in the source; they are usually repeats but may differ in a detail not shown here. Equal entries are not always repeated. The whole screen tested about 38,000 compounds, of which about 1,200 (3.2%) showed an effect of 50% or more. The median lay at about -58%. This excerpt belongs to a sample that is enriched for strong results.

System: Plasmodium falciparum
Test: Calibr Malaria Delayed Death Assay SOP
Assay type: functional, organism-based
Design: scale not given: in the data most compounds retested in dose-response had high values
Details: concentration 4.99e-06 (unit not given; other assays of the set use mol/L)

Compound | Percent Effect [%] | Percent Effect (4.99 µM)
CCOC(=O)CSc1nnc(C(N)CC(C)C)o1.Cl (stereo unspecified) | -109.2 | –
Cc1nn(C)cc1-c1cc(C(F)(F)F)nc(NC2CCCCC2)n1 | -100.7 | –
CN(Cc1ccncc1)C1COC2(CCN(Cc3ccccn3)CC2)C1.O=C(O)C(F)(F)F.O=C(O)C(F)(F)F.O=C(O)C(F)(F)F.O=C(O)C(F)(F)F (stereo unspecified) | -49.62 | –
Cc1cc(F)c(S(=O)(=O)NCCCN2CCC(O)CC2)cc1F | -91.17 | –
CCCNC(=O)c1cc2c(s1)CCN2C(=O)c1ccccc1 | -140.9 | –
COc1ccc(CN2C[C@@H]3OCCN(C)[C@@H]3C2)cc1.O=C(O)C(F)(F)F | -49.2 | –
Cc1noc(-c2ccnc(N3CCC(CN4CCOCC4)CC3)c2)n1 | -57.29 | –
CCOCC1CN(C(=O)c2cccn2C)Cc2cnn(CC3CC3)c21.O=C(O)C(F)(F)F (stereo unspecified) | 56.84 | –
CCSc1nnc(CCNC(=O)OC(C)(C)C)o1 | -74.82 | –
CCS(=O)(=O)Nc1cnn(Cc2cccc(Cl)c2)c1 | -156.5 | –
COc1cncc(-n2nc(C)c(CC(C)=O)c2C)c1 | -95.89 | –
Cc1cc2nc(-c3cn(C4CCNCC4)nn3)[nH]c2cc1C | 87.17 | –
CN(Cc1nc2ccccc2c(=O)[nH]1)C[C@@H]1CCCN2CCCC[C@H]12 | -16.14 | –
O=C(Cn1ccc2ccc(Br)cc21)NC[C@@H]1CCCN2CCCC[C@H]12 | 78.77 | –
CN(C)CCNC(=O)c1cc2c(s1)CCN2S(C)(=O)=O | -66.69 | –
COc1ccc(CN2C[C@@H]3COC[C@@H](N4CCN(C)CC4)[C@@H]3C2)cc1.O=C(O)C(F)(F)F.O=C(O)C(F)(F)F.O=C(O)C(F)(F)F | 72.48 | –
COCCS(=O)(=O)NC(C)c1ccccc1Cl (stereo unspecified) | -65.19 | –
CN(C)[C@@H]1CCN(c2ncc(F)cn2)[C@H]1Cc1ccccc1.O=C(O)C(F)(F)F.O=C(O)C(F)(F)F | 88.46 | –
CC(C)CC(=O)NS(=O)(=O)c1ccc2c(c1)OCCCO2 | -13.67 | –
Cc1[nH]ncc1C(C)NCc1ccc(F)cc1 (stereo unspecified) | -52.77 | –
Cc1ccc(CN(C)Cc2ncc(C(C)(C)C)o2)o1 | -58.81 | –
CN(C)CC1(O)CCCN(Cc2ccccc2OCC(=O)N(C)C)C1 (stereo unspecified) | -89.01 | –

Compound | Percent Effect [%] | Percent Effect (4.99 µM)
O=C(O)C1(Cc2ccccc2F)CCCN(c2ncnc3[nH]ccc23)C1 (stereo unspecified) | -54.27 | –
CC(C(N)=O)N(C)Cc1ccccc1C(F)(F)F (stereo unspecified) | -7.943 | –
COCCCNC(=O)c1c[nH]c2ccc(OC)cc12 | -47.08 | –
CC(=O)N1CCOC2(CCCN(C(=O)c3ccc(Cl)cc3)C2)C1 (stereo unspecified) | -118.1 | –
O=C1CC(c2ccncc2)C2(CCN(Cc3cccnc3)CC2)N1 (stereo unspecified) | -62.4 | –
Cc1cc(NC(=O)CN(c2ccccc2)C(C)C)on1 | -10.54 | –
COCCNC(=O)NCc1cccc(-n2ccnc2)c1 | -31.59 | –
COC(=O)CC(c1ccc(O)c(Cl)c1)c1oc(C)cc(=O)c1O (stereo unspecified) | -28.31 | –
Cc1ccc(S(=O)(=O)NCCCN2CCC(O)CC2)cc1Cl | 19.72 | –
COCCN1CCN(CC(O)c2ccc(C(F)(F)F)cc2)CC1 (stereo unspecified) | 6.899 | –
Cc1ncsc1C(=O)NC1CCN(CC(N)=O)CC1 | -67.12 | –
CN(C)CCN(C)C(=O)Cc1ccc2c(c1)OCCO2.O=C(O)CC(O)(CC(=O)O)C(=O)O | -18.25 | –
CC(CN1CCOC1=O)NC(=O)c1cccc2cc[nH]c12 (stereo unspecified) | -144.8 | –
COCC(O)CNc1ccc(C#N)cc1C(F)(F)F (stereo unspecified) | -11.9 | –
CCCN1CCN(c2ccc(-c3nc(C)no3)cn2)CC1 | -136.9 | –
Cc1nc[nH]c1-c1nccn1CCN1CCCOC1=O | -113 | –
O=C(Nc1nc2c(s1)CN(S(=O)(=O)C1CC1)CC2)c1ccsc1 | -79.83 | –
COc1c(CNC2CCc3cc(Cl)ccc32)c(C)nn1C (stereo unspecified) | 17.62 | –
COc1ccc(O[C@H]2COCCN(Cc3c[nH]c4ccccc34)C2)cc1 | -21.41 | –
COCCO[C@@H]1CCN(C(=O)c2occc2C)[C@H]1Cc1cnn(C)c1 | -35.95 | –
CO[C@H]1CCN(c2ncccn2)[C@H]1Cc1ccccc1 | -101.2 | –
CCC(=O)NCC(=O)NC(Cc1ccccc1)c1sccc1C (stereo unspecified) | 84.56 | –

Compound | Percent Effect [%] | Percent Effect (4.99 µM)
CNC(=O)CCc1cc(C2CCNCC2)nc(C)n1.Cl.Cl | -15.84 | –
Cc1nc(N2CCCC2)nc2c1CCN(Cc1nccn1C)CC2.O=C(O)C(F)(F)F | -65.41 | –
CCc1cc2c(N3CCCC(c4ccn[nH]4)C3)ncnc2s1 (stereo unspecified) | 10.63 | –
O=C(O)C(F)(F)F.O=C(O)C(F)(F)F.c1cnc(N2CCOCC3(CCCN(Cc4cccs4)C3)C2)nc1 (stereo unspecified) | -21.37 | –
CCC(CNC(=O)COC)Oc1cccc(F)c1 (stereo unspecified) | -58.01 | –
COc1ccc(S(=O)(=O)NCCn2cnc(C)cc2=O)cc1C | -119.1 | –
CCCN(CCC)C(=O)CN(C)Cc1cnc(C)s1 | -123.6 | –
FC(F)(F)c1n[nH]c2c1CN(CCc1ccccn1)CC2 | -42.86 | –
CN(C)CC1(O)CCN(C(=O)c2cnc(-c3ccccn3)nc2)C1 (stereo unspecified) | -83.84 | –
CCc1cc(NCCCOC2CCCC2)ncn1 | -19.37 | –
Cc1ccc(CN2C[C@H](OCC3CCN(C)CC3)[C@H]3COC[C@H]32)o1 | 12.64 | –
COCC(C)NCc1nc(-c2ccc(C)cc2)c(-c2ccccn2)[nH]1 (stereo unspecified) | 45.68 | –
Cn1cnc(C(=O)N2CC3(CCN(S(=O)(=O)c4ccccc4)C3)C2)c1 | 9.335 | –
Cc1ccc(-c2ccc(C3CNCCO3)nc2)cc1.Cl (stereo unspecified) | 82.68 | –
CN1CC(C(=O)N2CCN(c3cccc(Cl)c3)C(=O)C2)NC1=O (stereo unspecified) | -61.36 | –
CC(=O)N1CCN(CCNS(=O)(=O)c2cc(F)cc(F)c2)CC1 | -120.9 | –
CN(C)C(=O)C1CCCN1CCCNC(=O)Cc1ccccc1F (stereo unspecified) | -2.997 | –
O=C(NCc1cc(=O)n2c(n1)CN(CC1CC1)CCC2)c1ccsc1.O=C(O)C(F)(F)F | -77.99 | –
Cc1ncc2c(n1)CN(Cc1nc(-c3ccco3)oc1C)CC2 | -128.1 | –
O=C(CN1CC(c2ccccc2)CC1=O)N1CCN(c2nccs2)CC1 (stereo unspecified) | -33.46 | –
O=C(c1coc(COc2cccc3cnccc23)n1)N1CCCCCC1 | 16.31 | –
CCN1CCC2(CC1)CC(NCc1ccncc1)c1ccccc1O2.O=C(O)C(F)(F)F.O=C(O)C(F)(F)F.O=C(O)C(F)(F)F (stereo unspecified) | 77.69 | –

Compound | Percent Effect [%] | Percent Effect (4.99 µM)
COCCNC(=O)C[C@@H]1COC[C@H]2CN(C(=O)C3CCOCC3)C[C@@H]12 | -84.55 | –
CN(Cc1ccsc1)C(=O)CNC(=O)N1CCc2ccccc2C1 | -30.75 | –
CN(C)c1ncccc1CNCc1cccc(O)c1 | -22.48 | –
Cc1cccc(OC2CCN(Cc3ncc[nH]3)CC2)c1 | 7.466 | –
Nc1nc2c(c(N3CCC(CCn4cccn4)CC3)n1)CCNCC2 | 0.6794 | –
O=C(NCC1CCOCC1)c1cc(-c2ccc3c(c2)CCO3)n[nH]1 | -4.569 | –
CCC[C@@H]1CN(C(=O)c2cc(-c3cccs3)n(C)n2)C[C@H]1N(C)C | -67.73 | –
O=C(Cn1cc(-c2ccccc2)ncc1=O)NC1CCCCC1 | -177.8 | –
Cc1cc(C)nc(N2CCC(c3cncc(-n4ccnc4)n3)CC2)n1 | -62.28 | –
O=C(CNc1cc(-n2cnnn2)ccc1F)Nc1cc(F)ccc1F | 1.352 | –
CS(=O)(=O)CCCNc1cccc(COC2CCCCC2)c1 | -119.3 | –
Cn1cc(CN2CCC3(CCN(c4cnn(C)c4)C3=O)C2)cn1.O=C(O)C(F)(F)F (stereo unspecified) | -38.46 | –
CC(NC(=O)N1CCN(c2cccs2)CC1)c1ccncc1 (stereo unspecified) | -36.24 | –
COc1ccc(CNC(C)c2ccc(Cl)c(Cl)c2)c(OC)c1OC (stereo unspecified) | 65.05 | –
Cc1ccc(N2CCC(N3C[C@@H](CN(C)C)[C@@H](CO)C3)CC2)cc1 | 0.06165 | –
CCOCC(=O)NCCc1nc(C2CC2)cc(C(F)(F)F)n1 | -127.5 | –
COc1ccccc1OCCNC1CCCN(Cc2noc(C)n2)C1 (stereo unspecified) | 19.3 | –
CCc1cc(CN(C)C(=O)c2cnc3c(c2)nc(N)n3CC)on1 | -104.3 | –
COc1c[nH]c(C(=O)Nc2nc(C)cs2)cc1=O | -242.4 | –
O=C(Nc1ccc(-n2cccn2)cc1)N1CCC(O)C1 (stereo unspecified) | -73.59 | –
CN1CCC(N(Cc2ccco2)S(=O)(=O)c2ccc(Br)cc2Cl)CC1 | 73.43 | –
O=C(COCCc1ccccc1)N1CCCC(n2cncn2)C1 (stereo unspecified) | -37.64 | –

Compound | Percent Effect [%] | Percent Effect (4.99 µM)
Cl.O=C1CC2(CCNCC2)C(=O)N1Cc1ccc(F)cc1 | -53.59 | –
CN(CCCOc1ccccc1Cl)C(=O)CN1CCCCCC1=O | -111.3 | –
CC(C)CCn1cc(C(=O)NC2CCS(=O)(=O)C2)c2ccccc2c1=O (stereo unspecified) | -89.43 | –
CC1CCN(CCCNS(=O)(=O)c2cc(F)cc(F)c2)CC1.Cl | 61.9 | –
Cc1nn(C2CCS(=O)(=O)C2)c(O)c1Cc1ccccc1Cl (stereo unspecified) | -17.18 | –
CC1=Nc2c(c(=O)[nH]n2C2CCCC2)C(c2cccnc2)S1 (stereo unspecified) | – | -22.61% and -27.75%
NC(=O)CN1CCC(OCc2ccc(Cl)c(Cl)c2)CC1 | 33.26 | –
O=C(O)C1(O)CCN(c2ccc3cccc(Cl)c3n2)CC1 | -181.1 | –
CCc1cc(=O)[nH]c(-c2ccc(NC(CO)CC(C)C)nc2)n1 (stereo unspecified) | -171.9 | –
COc1cccc([C@@H]2CCN(Cc3ccc4ccccc4n3)C[C@H]2O)c1 | -19.61 | –
COc1cccc(N2C(=O)CC3(CCNCC3)C2=O)c1.Cl | -133.6 | –
CC(C)n1ncc2c1NC(=O)CC21C(=O)Nc2cc(Cl)cc(Cl)c21 (stereo unspecified) | -81.88 | –
Fc1ccc(CN2CCC3(CC2)CCN(c2ncccn2)CC3)cc1.O=C(O)C(F)(F)F.O=C(O)C(F)(F)F | 52.71 | –
CC(NCC1(N(C)C)CCOCC1)c1ccc(Cl)cc1 (stereo unspecified) | 72.75 | –
O=C(c1cscn1)N1CCCCC1c1nc2cc(F)ccc2[nH]1 (stereo unspecified) | -66.74 | –
Cc1noc(CN2CCCC(Cn3nc(C)nc3C)C2)n1 (stereo unspecified) | -86.57 | –
CCCc1cncnc1N1CCC(NCc2ccncc2)CC1 | 65.25 | –
CN1CCC(C2CCN(Cc3cccc(-n4cccn4)c3)CC2)C1 (stereo unspecified) | 85 | –
